Experimental data published in ChEMBL document CHEMBL4513141, “CO-ADD screening of NIH (USA) - Clinical Collection” (2021).
Results with a measured potency or affinity are listed apart.

Tested on: Klebsiella pneumoniae
Conditions: Concentration 20 uM; ASSAY_TEST Inhibition of Bacterial Growth; detection method Absorption (OD600); MEDIA CAMHB; plate type 384well; NBS; CORNING #3640; time 18 hr

Structure (SMILES)	Inhibition [%]
CNCCCCOc1ccccc1Cc1ccccc1.Cl	18.69
CCCCCCCCCCC[C@@H](C[C@@H]1OC(=O)[C@H]1CCCCCC)OC(=O)[C@H](CC(C)C)NC=O [ORLISTAT]	7.06
CC(C)[N+]1(C)C2CCC1CC(OC(=O)C(CO)c1ccccc1)C2.[Br-] (configuration not stated)	-0.09
CC(CN1c2ccccc2Sc2ccccc21)N(C)C.Cl (configuration not stated) [PROMETHAZINE HYDROCHLORIDE]	0.77
CN1CCc2cc(Cl)c(O)cc2[C@@H](c2ccccc2)C1.Cl	8.81
CN(C)CCCN1c2ccccc2Sc2ccc(Cl)cc21.Cl [CHLORPROMAZINE HYDROCHLORIDE]	12.47
CN1CCN(C2=Nc3cc(F)ccc3Cc3ccccc32)CC1 [FLUPERLAPINE]	11.17
O=C1Nc2ccc(Cl)cc2[C@@](C#CC2CC2)(C(F)(F)F)O1 [EFAVIRENZ]	-2.99
C#C[C@]1(O)CC[C@H]2[C@@H]3CCc4cc(O)ccc4[C@H]3CC[C@@]21C [ETHINYL ESTRADIOL]	16.78
NNCCc1ccccc1.O=S(=O)(O)O [PHENELZINE SULFATE]	6.23
CCC(=O)O[C@]1(C(=O)CCl)[C@@H](C)C[C@H]2[C@@H]3CCC4=CC(=O)C=C[C@]4(C)[C@@]3(F)[C@@H](O)C[C@@]21C [CLOBETASOL PROPIONATE]	-2.85
CCN1CC(CCN2CCOCC2)C(c2ccccc2)(c2ccccc2)C1=O.Cl (configuration not stated)	1.35
C[C@@H]1CN(CCCn2c3ccccc3c3ccccc32)C[C@H](C)N1.Cl.O	-0.67
CC(C(=O)O)c1cccc(C(=O)c2ccccc2)c1 (configuration not stated) [KETOPROFEN]	8.94
CCCSc1ccc2[nH]c(NC(=O)OC)nc2c1 [ALBENDAZOLE]	3.18
CCOC(=O)[C@H](CCc1ccccc1)N[C@@H](C)C(=O)N1[C@H](C(=O)O)C[C@@H]2CCC[C@@H]21	20.74
CC(C)(C(=O)c1cccnc1)c1cccnc1 [METYRAPONE]	19.17
NNC(=O)c1ccncc1 [ISONIAZID]	6.54
CC(=O)OCC(=O)[C@@]1(O)CC[C@H]2[C@@H]3CCC4=CC(=O)C=C[C@]4(C)[C@H]3[C@@H](O)C[C@@]21C [PREDNISOLONE ACETATE]	12.95

Structure (SMILES)	Inhibition [%]
CC(C)[C@H](N)C(=O)OCCOCn1cnc2c(=O)nc(N)[nH]c21.Cl [VALACYCLOVIR HYDROCHLORIDE]	6.23
CC(C[N+](C)(C)C)OC(N)=O.[Cl-] (configuration not stated) [BETHANECHOL CHLORIDE]	8.32
NC(=O)N1c2ccccc2CC(=O)c2ccccc21 [OXCARBAZEPINE]	3.69
CS(=O)(=O)O.Cc1ccc(NC(=O)c2ccc(CN3CCN(C)CC3)cc2)cc1Nc1nccc(-c2cccnc2)n1 [IMATINIB MESYLATE]	14.57
CN(C)C(=O)Oc1ccc[n+](C)c1.[Br-] [PYRIDOSTIGMINE BROMIDE]	3.02
CN1CCC(=C2c3ccccc3CCc3sccc32)CC1.O=C(O)/C=C\C(=O)O	13.2
CC(=O)O.NCc1ccc(S(N)(=O)=O)cc1 [MAFENIDE ACETATE]	13.84
CC(=O)O[C@@]12CO[C@@H]1C[C@H](O)[C@@]1(C)C(=O)[C@H](O)C3=C(C)[C@@H](OC(=O)[C@H](O)[C@@H](NC(=O)OC(C)(C)C)c4ccccc4)C[C@](O)([C@@H](OC(=O)c4ccccc4)[C@H]21)C3(C)C	11.64
CC(C)c1nc(CN(C)C(=O)N[C@H](C(=O)N[C@@H](Cc2ccccc2)C[C@H](O)[C@H](Cc2ccccc2)NC(=O)OCc2cncs2)C(C)C)cs1 [RITONAVIR]	14.84
CCN1CCC[C@H]1CNC(=O)c1cc(S(N)(=O)=O)ccc1OC [LEVOSULPIRIDE]	18.7
Cn1ccnc1S [METHIMAZOLE]	12.71
C/C=C1/[C@H]2C=C(C)C[C@]1(N)c1ccc(O)nc1C2	13.99
CC(=O)OCC(=O)[C@@]1(O)CC[C@H]2[C@@H]3C[C@H](C)C4=CC(=O)C=C[C@]4(C)[C@H]3[C@@H](O)C[C@@]21C [METHYLPREDNISOLONE ACETATE]	10.69
Cc1ccc(N(CC2=NCCN2)c2cccc(O)c2)cc1 [PHENTOLAMINE]	6.34
COC1=CC(=O)C[C@@H](C)[C@]12Oc1c(Cl)c(OC)cc(OC)c1C2=O [GRISEOFULVIN]	11.08
Cc1ccc(C)c(OCCCC(C)(C)C(=O)O)c1 [GEMFIBROZIL]	7.25
C[C@]12C=CC(=O)C=C1CC[C@@H]1[C@@H]2[C@@H](O)C[C@@]2(C)[C@H]1CC[C@]2(O)C(=O)COC(=O)CCC(=O)[O-].[Na+] [PREDNISOLONE SODIUM SUCCINATE]	6.54
O=C1N=C([O-])NC1(c1ccccc1)c1ccccc1.[Na+] [PHENYTOIN SODIUM]	7.94
